From PubChem
Most compounds without a hit are left out; they make up all but 2.2% or so of the library.
PLC-beta3 inh: human PLC-beta3 inhibitors, primary screen, biochemical, fluorescence | actives 0.18% (n = 370,000) | Purified PLC-beta3, fluorogenic substrate | inhibition, % at 12.2 µM; in the data active means inhibition above about 11%;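 further: 0% = median of compound wells on plate and 100% = full blocker control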
Target sequence (Q01970 whole entry, looked up): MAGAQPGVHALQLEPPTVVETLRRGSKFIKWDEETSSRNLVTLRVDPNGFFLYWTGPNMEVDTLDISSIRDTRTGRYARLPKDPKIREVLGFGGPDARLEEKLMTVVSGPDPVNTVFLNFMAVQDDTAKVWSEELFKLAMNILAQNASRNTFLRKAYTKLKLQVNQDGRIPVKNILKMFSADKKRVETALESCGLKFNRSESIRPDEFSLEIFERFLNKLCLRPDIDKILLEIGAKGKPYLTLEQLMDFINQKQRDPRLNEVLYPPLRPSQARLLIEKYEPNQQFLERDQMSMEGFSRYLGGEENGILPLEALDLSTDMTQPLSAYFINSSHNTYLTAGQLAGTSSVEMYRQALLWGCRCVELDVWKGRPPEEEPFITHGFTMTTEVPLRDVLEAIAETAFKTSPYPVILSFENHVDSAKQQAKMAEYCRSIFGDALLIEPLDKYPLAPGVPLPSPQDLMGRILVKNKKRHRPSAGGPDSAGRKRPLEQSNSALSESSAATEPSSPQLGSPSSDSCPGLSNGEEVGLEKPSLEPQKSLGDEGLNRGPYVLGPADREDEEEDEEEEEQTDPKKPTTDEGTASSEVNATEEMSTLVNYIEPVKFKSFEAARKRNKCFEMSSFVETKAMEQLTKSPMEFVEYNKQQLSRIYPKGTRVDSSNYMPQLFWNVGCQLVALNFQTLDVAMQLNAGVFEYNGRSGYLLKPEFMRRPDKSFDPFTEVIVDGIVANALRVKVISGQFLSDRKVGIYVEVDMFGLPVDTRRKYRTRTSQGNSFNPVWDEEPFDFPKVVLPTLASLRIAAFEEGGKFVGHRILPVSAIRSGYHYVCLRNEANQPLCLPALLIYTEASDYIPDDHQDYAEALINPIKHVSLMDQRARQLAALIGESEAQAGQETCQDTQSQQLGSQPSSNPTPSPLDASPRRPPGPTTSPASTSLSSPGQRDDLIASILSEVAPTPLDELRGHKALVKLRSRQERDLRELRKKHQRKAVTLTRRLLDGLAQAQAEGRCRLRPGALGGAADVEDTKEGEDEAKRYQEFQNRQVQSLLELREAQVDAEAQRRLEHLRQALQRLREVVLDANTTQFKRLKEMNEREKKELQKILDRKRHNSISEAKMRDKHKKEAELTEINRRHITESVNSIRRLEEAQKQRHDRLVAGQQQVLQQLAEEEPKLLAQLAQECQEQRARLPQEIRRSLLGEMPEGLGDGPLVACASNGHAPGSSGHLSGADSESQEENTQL
PLC-gamma1 inh: PLC-gamma1 enzyme inhibitors, primary screen, biochemical, fluorescence, purified enzyme. fluorogenic substrate. inhibition, % at 12.2 µM. actives 0.84% (n = 370,000); in the data active means inhibition above about 9.5%
FAS TE block: FAS thioesterase domain inhibitors, primary screen, biochemical, fluorescence intensity, uHTS | recombinant FAS-TE, OMFH fluorogenic substrate, fluorescence endpoint | inhibition, % at 15 µM | AID 602261, 2012 | actives 0.67% (n = 360,000);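 active means compounds whose normalised, plate-corrected inhibition of enzyme fluorescence in the single-dose primary screen is 50% or more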;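 further: 0% = DMSO with enzyme and 100% = substrate without enzyme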
H9c2 protect: cardioprotection against H2O2-induced cell death, primary screen, uHTS, H9c2 cells, ATPLite luminescence. H9c2 cardiomyocytes, H2O2 injury protection, 2 h. protection from H2O2 cell death, % at 20 µM. actives 0.63% (n = 360,000). AID 588492, 2011;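 active means compounds giving at least 50% protection of heart cells from peroxide-induced death in the single-dose screen, raw or plate-pattern-corrected value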;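 further: 0% = DMSO wells with peroxide and 100% = DMSO wells without peroxide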
FAS-TE conf: FAS thioesterase domain inhibitors, confirmation, biochemical, fluorescence intensity, single concentration; recombinant FAS-TE, OMFH fluorogenic substrate; shares compounds with FAS TE block; inhibition, % at 15 µM; actives 45% (n = 2,300);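 active means compounds inhibiting the enzyme by at least 50% at 15 µM in any one of the replicates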;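 further: 0% = enzyme with DMSO only and 100% = wells lacking enzyme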
Starred values were filed as active, the others as inactive; i = inactive; · = no result given.

SMILES | PLC-beta3 inh | PLC-gamma1 inh | FAS TE block | H9c2 protect | FAS-TE conf
O=C(Nc1ccccc1)c1nc[nH]c1C(=O)NCCN(CCNC(=O)c1[nH]cnc1C(=O)Nc1ccccc1)CCNC(=O)c1[nH]cnc1C(=O)Nc1ccccc1 | 3 | 3 | 28 | 31 | ·
CN(C)c1cccc(/C=C2\CC3(OC(=O)c4ccc(Cl)cc4)CCCN2C3)c1 (stereo unspecified) | -5 | 2 | · | · | ·
CCOC(=O)c1cc2c(=O)n3ccccc3nc2n(CC2CCCO2)c1=NC(=O)/C=C/c1ccccc1 (stereo unspecified) | i | i | 80* | 44 | 83*
Cc1ccc(C(=O)N/C(=C/c2ccc(-c3ccc([N+](=O)[O-])cc3)o2)C(=O)NCCCN(C)C)cc1 | -416 | -420 | 57* | -7 | 56*
CNC(=O)c1ccc(NC(=O)C2CCN(c3ncnc4sc(C)c(C)c34)CC2)cc1 | -10 | -1 | 0 | -2 | ·
Cc1nn(-c2ccccc2)c2nc(N)c(C#N)c(-c3ccc(O)c(O)c3)c12 | -26 | -17 | 9 | 50 | ·
CCN1CCN(c2nc3c(C)cccn3c(=O)c2/C=C(\C#N)S(=O)(=O)c2ccccc2)CC1 | -106 | -80 | 9 | 13 | ·
COc1ccccc1/C=N/NC(=O)c1c(-c2ccccc2)noc1C | -3 | 0 | 1 | -7 | ·
O=C(CSc1nnc(-c2ccccc2)n1-c1ccc(Cl)cc1)c1ccc(F)cc1 | 0 | 1 | · | · | ·
O=C(CSc1ccc([N+](=O)[O-])cn1)Nc1ccc2c(c1)OCO2 | -1 | 3 | 86* | -5 | 57*
CCOC(=O)c1cc2c(=O)n3ccccc3nc2n(C(C)C)c1=NC(=O)c1c(-c2c(F)cccc2Cl)noc1C | -74 | -58 | 94* | 3 | 4
S=C(NN=C1CCCCC1=NNC(=S)N1CCOCC1)N1CCOCC1 | -99 | -76 | · | · | ·
CCN1CCN(S(=O)(=O)c2ccc(Cl)c(C(=O)N(C)Cc3ccc(C(C)(C)C)cc3)c2)CC1 | -6 | 0 | 59* | -12 | 45*
CCCCOCCCNC(=O)C[C@H]1C[C@@]2(C(=O)OC)C(=C[C@H](C(C)C)O[C@@H]2C2CC2)N(Cc2ccc3c(c2)OCO3)C1=O | 1 | 1 | · | · | ·
COc1ccc([N+](=O)[O-])cc1NC(=O)Nc1ccccc1 | 0 | 2 | 58* | -4 | 62*
COC(=O)c1cc(Cl)c(NC(=O)/C=C/c2ccc(Cl)cc2)cc1OC | -5 | -4 | 4 | -10 | ·
Cc1ccc(Cl)cc1NC(=O)N(C)CCOC(=O)Nc1cccc(Cl)c1 | -1 | 4 | · | · | ·
O=C(Nc1ccc(C(=O)O)cc1)/C(=C\c1ccc([N+](=O)[O-])cc1)NC(=O)c1ccc(Br)cc1 | 1 | 4 | 82* | -4 | 91*
C=CCn1cc(C(=O)NCc2ccco2)c(=O)c2cc(S(=O)(=O)N3CCCCCC3)ccc21 | -3 | 3 | 61* | 0 | 70*
COc1ccccc1NC(=O)c1nc(S(=O)(=O)Cc2ccccc2)ncc1Cl | -10 | 0 | 55* | -17 | 19
COc1cccc(-c2nnc3sc(-c4cccs4)nn23)c1 | 0 | -1 | 6 | 8 | ·
O=C(CSc1nnc(CNC(=O)c2ccc(F)cc2)o1)NCC1CCCO1 (stereo unspecified) | -6 | -1 | -2 | 2 | ·
CC(=O)N1N=C(c2cccc([N+](=O)[O-])c2)OC1c1ccc(Br)cc1 (stereo unspecified) | -7 | 1 | 51* | -6 | 20
Cc1cccc([C@@H]2[C@@H]3C(=O)N(Cc4ccccc4)C(=O)[C@@H]3[C@]3(Cc4ccccc4)C(=O)N(c4cccc(F)c4)C(=O)N23)c1 | 3 | 4 | 92* | 1 | 17
CCN(CC)S(=O)(=O)c1ccc(N2CCOCC2)c(NC(=O)c2ccc3ccccc3c2)c1 | -1 | 2 | 52* | -3 | 22
SMILES | PLC-beta3 inh | PLC-gamma1 inh | FAS TE block | H9c2 protect | FAS-TE conf
O=C1c2ccc(-c3ccc(F)cc3OCc3ccccc3)cc2S(=O)(=O)c2cccc(C(=O)N3CCCC3)c21 | · | · | 62* | 9 | -1
O=C(Cn1c(=O)c2sccc2n(Cc2cccc([N+](=O)[O-])c2)c1=O)NCCc1ccccc1 | 2 | 2 | 57* | 7 | 63*
COC(=O)c1ccc(Oc2nc(NC(C)C)nc(NC(C)C)n2)cc1 | -5 | 1 | 3 | 1 | ·
Cc1cccc(Oc2ccc(S(=O)(=O)N3CCCCC3)cc2NC(=O)C2=COCCO2)c1 | -2 | 0 | 65* | -8 | 6
Cc1cc(N2CCN(C(=O)OC(C)(C)C)C[C@H]2C)ccc1N1CCN(Cc2ccccc2)[C@@H](C)C1 | 3 | 0 | · | · | ·
O=C(/C=C/c1cccc([N+](=O)[O-])c1)N1CCN(S(=O)(=O)c2cccs2)CC1 | 2 | 4 | 77* | -5 | 83*
CCOC(=O)C1CCN(C(=O)COc2ccc([N+](=O)[O-])cc2)CC1 | -2 | 0 | 59* | 12 | 67*
O=C(NNc1cccc([N+](=O)[O-])c1)/C(=C\c1cccnc1)NC(=O)c1ccccc1 | -4 | 4 | 66* | 0 | 65*
CC(=C1SC(=S)NC1=O)c1ccc(Cl)c(O)c1 | -4 | 3 | · | · | ·
Cc1ccc(S(=O)(=O)Cn2nnnc2C(c2ccccc2)N2CCN(c3ccccc3)CC2)cc1 (stereo unspecified) | 9 | 4 | 57* | -7 | 8
Cc1ccc(-n2c(SCC(=O)c3ccccc3Br)nnc2-c2ccncc2)cc1 | -1 | -1 | · | · | ·
O=C1N[C@H](Cc2ccccc2)COC(=O)[C@H](Cc2ccc(F)cc2)C/C=C\C[C@@H]1CC(=O)N(CCO)Cc1ccccc1 | 1 | 0 | 22 | -2 | ·
Cc1cccn2c(=O)c(/C=C(\C#N)C(N)=O)c(N3CCN(Cc4ccc5c(c4)OCO5)CC3)nc12 | -138 | -130 | 56* | 12 | 69*
CN(C)C(=O)CCc1ccc2c3c([nH]c2c1)[C@]1(C)[C@@H](C(=O)N2CCOCC2)C[C@H](CC(=O)NCc2cccc(C(F)(F)F)c2)C(=O)N1CC3 | -3 | -3 | -7 | 1 | ·
CC1=NN(c2ccccc2)C(=O)/C1=C\c1cn(-c2ccccc2)nc1C | -2 | -2 | -3 | 0 | ·
c1ccc(N(c2ccccc2)c2nc(-n3ccnc3)nc(-n3ccnc3)n2)cc1 | -1 | 0 | 17 | 25 | ·
CC(C)(C)c1ccc(C(=O)NCC(=O)OCc2ccc([N+](=O)[O-])cc2)cc1 | -1 | 0 | 71* | -9 | 83*
C/C(=N\Nc1ccc([N+](=O)[O-])cc1[N+](=O)[O-])c1cccnc1 | 2 | 1 | 3 | -1 | ·
COc1ccc([C@@H]2[C@@H]3C(=O)N(C(C)(C)C)C(=O)[C@@H]3[C@]3(Cc4ccc(Cl)cc4)C(=O)N(c4ccc(OC)cc4)C(=O)N23)cc1 | 2 | 0 | 92* | 0 | 28
